# Reference: the supplement of paper PMC12340860
# ± gives the standard deviation of the averaged measurements.
# System: Caenorhabditis elegans infected with Nematocida parisii
# Assay: progeny production of N. parisii-infected C. elegans relative to uninfected control; higher = stronger inhibition of microsporidia infection (rescue of reproduction)
# Settings: 60 µM; incubation time 5 days; spore dose (spores/uL): 18000
# Procedure: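 C. elegans N2 L1 larvae (100 per well, 96-well plate, K-medium with 5x E. coli OP50, 1% DMSO) were infected with Nematocida parisii spores (18,000 spores/uL) that had been pre-incubated for 1 h with each BU-CMD library compound at 60 uM. Plates were incubated 5 days at 21 C with shaking. Progeny were stained with rose bengal, scanned on a flatbed scanner and counted with WorMachine. Progeny number is expressed as % of uninfected DMSO controls on the same plate; three biological replicates per compound; hits were compounds with at least 60% progeny production.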
row,SMILES,progeny production
1,COC(=O)[C@@H]1[C@@H](c2ccccc2)[C@]2(c3ccc(OC)cc3)Oc3cc(OC)cc(OC)c3[C@@]23N=C(C2CC2)N[C@@]13O,8.05 ± 3.6%
2,CONC(=O)[C@H]1[C@@H](O)[C@@]2(O)c3c(OC)cc(OC)cc3O[C@@]2(c2ccc(OC)cc2)[C@@H]1c1ccccc1,13.2 ± 4.2%
3,COC(=O)[C@@H]1[C@@H](c2ccccc2)[C@]2(c3ccc(OC)cc3)Oc3cc(OC)cc(OC)c3[C@@]23N=C(C)N[C@@]13O,14.3 ± 4%
